The values below come from ChEMBL document CHEMBL5606460, “ASAP - DENV-2 NS2B-NS3 protease fluorescence single point” (2024).

Hit rate of the full screen: of about 2,000 compounds, about 110 (5.5%) showed an effect of 50% or more. Only a selection was taken, and strong results are over-represented in it overall.

This assay concerns the target Genome polyprotein (dengue virus type 2) (UniProt P29990).
The mark [1] stands for this setting: Thailand/16681/1984, Concentration 25.0 uM, Number of replicates 1.0.

For orientation: inhibition means the relative decrease from the control value, in per cent.

In the case of `O=Cc1ccc(N2CCC(C(=O)N[C@H]3CCOc4ccc(F)cc43)CC2)cc1`, under setting [1], the inhibition was 15.7%.
Take `COc1cc(Cc2cnn(-c3ccc(F)cc3)c2)nc(N2CCNCC2)n1`: the inhibition runs as follows: (Thailand/16681/1984, Concentration 49.5 uM, Number of replicates 2.0, Standard deviation 0.031215136118926425 %) 0.871%; (Thailand/16681/1984, Concentration 99.01 uM, Number of replicates 2.0, Standard deviation 1.7579341775024742 %) 1.83%; (Thailand/16681/1984, Concentration 198.0 uM, Number of replicates 2.0, Standard deviation 1.6450393762001025 %) 5.51%.
For the molecule `O=C(O)c1ccn(C2CCN(Cc3c[nH]c4ccccc34)CC2)n1`, the inhibition (Thailand/16681/1984, Concentration 49.5 uM, Number of replicates 2.0, Standard deviation 2.1869842063089484 %) is -2.55%; the inhibition (Thailand/16681/1984, Concentration 99.01 uM, Number of replicates 2.0, Standard deviation 2.684345636447637 %) was -2.42%; the inhibition (Thailand/16681/1984, Concentration 198.0 uM, Number of replicates 2.0, Standard deviation 2.4976754742252494 %) was -2.46%.
Turning to `Cc1cnc(NC(=O)C2CCN(c3ccc(C=O)cc3)CC2)c([N+](=O)[O-])c1`, the inhibition under setting [1] was 14.4%.
For the molecule `Cc1cc(CO)c2cccc(Cc3cccc(NC(=O)Cc4c[nH]c5ccccc45)c3)c2n1`, the inhibition runs as follows: (Thailand/16681/1984, Concentration 49.95 uM, Number of replicates 2.0, Standard deviation 0.8412168519630298 %) -0.469%; (Thailand/16681/1984, Concentration 99.9 uM, Number of replicates 2.0, Standard deviation 1.20193607081355 %) 3.26%.
For the molecule `Cc1cc(CO)c2cccc(Cc3ccccc3NC(=O)C[C@H]3CCCN3)c2n1`, the inhibition is -1.74% (Thailand/16681/1984, Concentration 49.95 uM, Number of replicates 2.0, Standard deviation 2.3110961437297597 %) and -1.01% (Thailand/16681/1984, Concentration 99.9 uM, Number of replicates 1.0).
Consider `Cc1cnccc1NC(=O)c1cncc(S(C)(=O)=O)c1`, for which the inhibition came to 1.61% (Thailand/16681/1984, Concentration 49.5 uM, Number of replicates 2.0, Standard deviation 0.09362930826064811 %); 2.02% (Thailand/16681/1984, Concentration 99.01 uM, Number of replicates 2.0, Standard deviation 0.10343333957385824 %); 2.99% (Thailand/16681/1984, Concentration 198.0 uM, Number of replicates 2.0, Standard deviation 0.39657621920361824 %).
Regarding `COc1cc(CC(=O)NCc2cccnc2)nc(N2CCNCC2)n1`, the inhibition runs as follows: (Thailand/16681/1984, Concentration 49.5 uM, Number of replicates 2.0, Standard deviation 1.473545535483215 %) -5.12%; (Thailand/16681/1984, Concentration 99.01 uM, Number of replicates 2.0, Standard deviation 1.7989399422367844 %) -4.77%; (Thailand/16681/1984, Concentration 198.0 uM, Number of replicates 2.0, Standard deviation 1.3802101593440819 %) -3.61%.
`CNC(=O)c1cc(Cl)cc(C)c1NS(=O)(=O)c1ccc(Oc2ccccc2Cl)cc1`: the inhibition by setting is: (Thailand/16681/1984, Concentration 49.5 uM, Number of replicates 2.0, Standard deviation 1.9936078061389018 %) -4.39%; (Thailand/16681/1984, Concentration 99.01 uM, Number of replicates 2.0, Standard deviation 1.8430300976388188 %) -5.53%; (Thailand/16681/1984, Concentration 198.0 uM, Number of replicates 2.0, Standard deviation 2.010624849106266 %) -7.09%.
As for `CNC(=O)c1cnncc1NS(=O)(=O)c1ccc(Oc2ccccc2Cl)cc1`, the inhibition (Thailand/16681/1984, Concentration 49.5 uM, Number of replicates 2.0, Standard deviation 2.9688082409176766 %) is 2.22%; the inhibition (Thailand/16681/1984, Concentration 99.01 uM, Number of replicates 2.0, Standard deviation 2.2862743420867915 %) turned out to be 7.71%; the inhibition (Thailand/16681/1984, Concentration 198.0 uM, Number of replicates 2.0, Standard deviation 2.701916446857586 %) was determined as 19.5%.
For `O=S(=O)(Nc1ccc(Cl)cc1)c1ccc(Oc2ccccc2Cl)cc1`, the inhibition is, setting by setting: (Thailand/16681/1984, Concentration 49.5 uM, Number of replicates 2.0, Standard deviation 0.04775136783847868 %) 12.2%; (Thailand/16681/1984, Concentration 99.01 uM, Number of replicates 2.0, Standard deviation 0.32853232391890236 %) 22.7%; (Thailand/16681/1984, Concentration 198.0 uM, Number of replicates 2.0, Standard deviation 1.060565762839157 %) 44.5%.
In the case of `O=C(O)c1cc(Cl)ccc1NS(=O)(=O)c1ccc(Br)cc1`, the inhibition by setting is: (Thailand/16681/1984, Concentration 49.5 uM, Number of replicates 2.0, Standard deviation 1.3795853744617563 %) 7.98%; (Thailand/16681/1984, Concentration 99.01 uM, Number of replicates 2.0, Standard deviation 2.3616490916140984 %) 19.6%; (Thailand/16681/1984, Concentration 198.0 uM, Number of replicates 2.0, Standard deviation 0.9946440456706616 %) 67%.
As to `CNC(=O)c1cc(Cl)ccc1NS(=O)(=O)c1ccc(NS(C)(=O)=O)cc1`, the inhibition is 1.5% (Thailand/16681/1984, Concentration 49.5 uM, Number of replicates 2.0, Standard deviation 0.6295365180266114 %); 3.13% (Thailand/16681/1984, Concentration 99.01 uM, Number of replicates 2.0, Standard deviation 0.4200098669756753 %); 6.02% (Thailand/16681/1984, Concentration 198.0 uM, Number of replicates 2.0, Standard deviation 0.4807630318175827 %).
Regarding `CNC(=O)c1cc(OC)ccc1NS(=O)(=O)c1ccc(Oc2ccccc2Cl)cc1`, the inhibition by setting is: (Thailand/16681/1984, Concentration 49.5 uM, Number of replicates 2.0, Standard deviation 1.018543331825067 %) 7.08%; (Thailand/16681/1984, Concentration 99.01 uM, Number of replicates 2.0, Standard deviation 0.3266212172200244 %) 15.5%; (Thailand/16681/1984, Concentration 198.0 uM, Number of replicates 2.0, Standard deviation 0.9287695329724984 %) 21.9%.
For the molecule `CNC(=O)c1cc(Cl)ccc1NS(=O)(=O)c1ccc(Oc2ccccc2Cl)cc1`, the inhibition was 57.1% (Thailand/16681/1984, Concentration 49.5 uM, Number of replicates 2.0, Standard deviation 2.214504665393713 %); 89.7% (Thailand/16681/1984, Concentration 99.01 uM, Number of replicates 2.0, Standard deviation 0.44410505168195935 %); 89.7% (Thailand/16681/1984, Concentration 198.0 uM, Number of replicates 2.0, Standard deviation 0.048202507704939286 %).
Consider `CNS(=O)(=O)c1ccc(Oc2ccccc2Cl)cc1`, for which the inhibition was -1.72% (Thailand/16681/1984, Concentration 49.5 uM, Number of replicates 2.0, Standard deviation 2.6119045762628477 %); -0.429% (Thailand/16681/1984, Concentration 99.01 uM, Number of replicates 2.0, Standard deviation 1.5233102161282106 %); 1.7% (Thailand/16681/1984, Concentration 198.0 uM, Number of replicates 2.0, Standard deviation 1.4243001461587221 %).
Turning to `O=C(NCc1ccccc1)c1cc(O)ccc1NS(=O)(=O)c1ccc(Oc2ccccc2Cl)cc1`, the inhibition runs as follows: (Thailand/16681/1984, Concentration 49.5 uM, Number of replicates 2.0, Standard deviation 0.5844803568567073 %) 33.5%; (Thailand/16681/1984, Concentration 99.01 uM, Number of replicates 2.0, Standard deviation 0.18145668135528656 %) 55.3%; (Thailand/16681/1984, Concentration 198.0 uM, Number of replicates 2.0, Standard deviation 0.23302823954279267 %) 60.6%.
